Results on six sequences are retold here after publication PMC11574364.

Among the targets are RBMXL1 (Homo sapiens, UniProt Q96E39); IGF2BP2(3-4) (Homo sapiens, UniProt Q9Y6M1); STAU1(2) (Homo sapiens, UniProt O95793); SETD1A (Homo sapiens, UniProt O15047); IGF2BP1(3-4) (Homo sapiens, UniProt Q9NZI8); VIGILIN(6-10) (Homo sapiens, UniProt Q00341); VIGILIN(1-5) (Homo sapiens, UniProt Q00341); RBMX (Homo sapiens, UniProt P38159); IGF2BP3(1-2) (Homo sapiens, UniProt O00425); TNRC4(3) (Homo sapiens, UniProt Q5SZQ8).

What all share (assay): protein domain microarray probed with biotinylated miRNA; Domain array: 20 mM Tris-HCl pH 7.4, 200 mM KCl, 0.2 mM EDTA, 0.05% NP40, 2 ug/ul heparin, overnight 4 C. ORF array: PBS pH 7.0 with RNase inhibitor, 100 ng RNA; high values mean tight binding
Holding throughout (conditions): ssRNA

The target of another test is T1, NOVA2(3) (Homo sapiens, UniProt Q9UNW9).
T1 sequence: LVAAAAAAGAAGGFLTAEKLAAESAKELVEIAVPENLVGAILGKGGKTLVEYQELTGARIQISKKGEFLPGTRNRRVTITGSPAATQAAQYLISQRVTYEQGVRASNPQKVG

A further test deals with T2, RNPC3(2) (Homo sapiens, UniProt Q96LT9).
T2 sequence: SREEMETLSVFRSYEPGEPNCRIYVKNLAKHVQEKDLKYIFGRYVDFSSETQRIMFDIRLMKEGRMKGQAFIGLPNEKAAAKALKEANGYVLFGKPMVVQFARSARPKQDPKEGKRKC

Another test has as its target T3, RBM38 (Homo sapiens, UniProt Q9H0Z9).
T3 sequence: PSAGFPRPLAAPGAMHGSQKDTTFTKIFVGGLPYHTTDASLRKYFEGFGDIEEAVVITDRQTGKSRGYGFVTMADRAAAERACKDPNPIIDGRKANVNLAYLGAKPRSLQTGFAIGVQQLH

The target of the next test is T4, RBM18 (Homo sapiens, UniProt Q96H35).
T4 sequence: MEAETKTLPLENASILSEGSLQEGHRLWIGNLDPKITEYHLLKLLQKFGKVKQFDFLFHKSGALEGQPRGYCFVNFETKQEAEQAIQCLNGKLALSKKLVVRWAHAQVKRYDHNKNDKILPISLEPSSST

The next test has as its target T5, NFAT90(2)/ILF3 (Homo sapiens, UniProt Q12906).
T5 sequence: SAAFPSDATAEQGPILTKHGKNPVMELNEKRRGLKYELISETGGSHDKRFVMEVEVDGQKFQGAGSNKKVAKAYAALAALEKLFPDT

The target in a further test is T6, STAU2(1-2) (Homo sapiens, UniProt Q9NUL3).
T6 chain: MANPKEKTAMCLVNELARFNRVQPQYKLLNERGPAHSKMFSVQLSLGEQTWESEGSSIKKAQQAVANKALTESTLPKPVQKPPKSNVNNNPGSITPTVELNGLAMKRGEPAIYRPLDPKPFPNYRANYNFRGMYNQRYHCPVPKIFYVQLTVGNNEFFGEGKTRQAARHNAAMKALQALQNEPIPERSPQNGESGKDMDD

For another test, the target named is T7, RBM24 (Homo sapiens, UniProt Q9BX46).
T7 sequence: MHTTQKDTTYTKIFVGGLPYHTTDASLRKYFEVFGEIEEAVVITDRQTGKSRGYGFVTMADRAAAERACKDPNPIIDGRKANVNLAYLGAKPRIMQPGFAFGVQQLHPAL

The next test deals with T8, YTHDF2 (Homo sapiens, UniProt Q9Y5A9).
T8 sequence: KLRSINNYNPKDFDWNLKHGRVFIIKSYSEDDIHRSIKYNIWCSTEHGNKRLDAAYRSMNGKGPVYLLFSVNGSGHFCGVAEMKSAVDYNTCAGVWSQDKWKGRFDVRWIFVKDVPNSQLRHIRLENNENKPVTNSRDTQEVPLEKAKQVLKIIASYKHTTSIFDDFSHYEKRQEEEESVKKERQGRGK

In the next test the target is T9, RBM44 (Homo sapiens, UniProt Q6ZP01).
T9 sequence: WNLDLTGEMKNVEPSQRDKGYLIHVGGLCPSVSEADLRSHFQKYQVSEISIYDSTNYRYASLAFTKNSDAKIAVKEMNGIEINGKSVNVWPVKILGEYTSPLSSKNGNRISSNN

For the next test, the target named is T10, DUS2L (Homo sapiens, UniProt Q9NX74).
T10 sequence: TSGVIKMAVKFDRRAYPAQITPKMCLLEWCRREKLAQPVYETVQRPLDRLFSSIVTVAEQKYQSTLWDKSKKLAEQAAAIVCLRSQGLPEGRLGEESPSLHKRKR

TNRC4(3), sequence (Q5SZQ8 351-465): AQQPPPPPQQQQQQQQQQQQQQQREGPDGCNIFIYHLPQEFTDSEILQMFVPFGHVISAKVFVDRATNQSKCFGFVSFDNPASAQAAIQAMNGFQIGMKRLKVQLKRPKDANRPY
IGF2BP2(3-4), sequence (Q9Y6M1 410-599): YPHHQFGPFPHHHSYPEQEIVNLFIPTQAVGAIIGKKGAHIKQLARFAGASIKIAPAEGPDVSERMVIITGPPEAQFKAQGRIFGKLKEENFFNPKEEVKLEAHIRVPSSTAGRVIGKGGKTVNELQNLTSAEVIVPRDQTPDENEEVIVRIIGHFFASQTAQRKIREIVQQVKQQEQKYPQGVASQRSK
RBMX, sequence (P38159 1-110): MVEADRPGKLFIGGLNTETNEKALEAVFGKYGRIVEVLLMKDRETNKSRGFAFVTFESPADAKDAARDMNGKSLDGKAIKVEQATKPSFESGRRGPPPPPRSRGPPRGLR
RBMXL1, sequence (Q96E39 1-110): as the sequence (P38159 1-110) above, with A26T, M40I, S91R, R94H, L109F, R110G counted along it
IGF2BP3(1-2), sequence (O00425 178-364): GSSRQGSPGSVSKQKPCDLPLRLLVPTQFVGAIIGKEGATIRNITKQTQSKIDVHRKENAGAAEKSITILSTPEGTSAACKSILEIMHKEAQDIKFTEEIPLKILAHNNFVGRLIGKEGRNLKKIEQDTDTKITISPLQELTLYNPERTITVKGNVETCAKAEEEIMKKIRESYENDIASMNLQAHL
VIGILIN(1-5), sequence (Q00341 138-534): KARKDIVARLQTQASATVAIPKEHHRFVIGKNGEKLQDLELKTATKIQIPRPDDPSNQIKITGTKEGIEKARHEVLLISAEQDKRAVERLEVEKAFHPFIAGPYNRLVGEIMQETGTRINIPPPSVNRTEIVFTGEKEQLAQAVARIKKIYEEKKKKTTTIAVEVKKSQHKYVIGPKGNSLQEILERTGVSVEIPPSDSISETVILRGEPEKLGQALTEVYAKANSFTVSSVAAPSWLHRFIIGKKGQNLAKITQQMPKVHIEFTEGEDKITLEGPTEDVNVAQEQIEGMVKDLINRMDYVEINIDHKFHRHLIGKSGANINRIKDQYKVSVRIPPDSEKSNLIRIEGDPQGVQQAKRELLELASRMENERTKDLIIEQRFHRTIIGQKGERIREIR
SETD1A, sequence (O15047 60-200): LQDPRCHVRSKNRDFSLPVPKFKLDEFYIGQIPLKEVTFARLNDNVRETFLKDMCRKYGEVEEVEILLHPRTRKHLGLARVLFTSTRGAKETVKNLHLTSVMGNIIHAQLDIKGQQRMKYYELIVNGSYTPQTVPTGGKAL
VIGILIN(6-10), sequence (Q00341 495-900): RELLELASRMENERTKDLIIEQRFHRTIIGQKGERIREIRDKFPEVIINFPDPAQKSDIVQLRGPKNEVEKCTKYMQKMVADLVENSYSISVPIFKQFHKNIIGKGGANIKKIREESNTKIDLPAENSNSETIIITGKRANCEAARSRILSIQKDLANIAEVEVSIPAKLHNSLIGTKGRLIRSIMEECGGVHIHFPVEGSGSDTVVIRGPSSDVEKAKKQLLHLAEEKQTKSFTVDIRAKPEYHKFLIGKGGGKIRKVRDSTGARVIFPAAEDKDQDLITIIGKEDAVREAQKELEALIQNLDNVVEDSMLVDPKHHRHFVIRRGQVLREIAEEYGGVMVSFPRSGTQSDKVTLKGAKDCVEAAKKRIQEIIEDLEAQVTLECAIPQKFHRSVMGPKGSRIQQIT
IGF2BP1(3-4), sequence (Q9NZI8 388-577): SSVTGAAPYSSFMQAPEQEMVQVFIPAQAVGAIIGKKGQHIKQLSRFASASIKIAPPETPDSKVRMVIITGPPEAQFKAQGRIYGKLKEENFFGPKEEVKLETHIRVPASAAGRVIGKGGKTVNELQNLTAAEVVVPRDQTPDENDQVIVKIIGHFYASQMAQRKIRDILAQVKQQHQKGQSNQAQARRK
STAU1(2), sequence (O95793 164-271): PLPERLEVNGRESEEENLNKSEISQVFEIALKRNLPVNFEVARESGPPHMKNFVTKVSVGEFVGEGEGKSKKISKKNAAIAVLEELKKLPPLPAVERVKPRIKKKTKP

Turning to CAGUGCAAUGAUGAAAGGGCAU, the binding signal with NOVA2(3) amounted to 508 ± 29.8 fluorescence intensity; with RNPC3(2) it was 138 ± 35.8 fluorescence intensity; in the test with RBMXL1, 1000 ± 56.8 fluorescence intensity; in the test with RBM38, 1690 ± 55.6 fluorescence intensity; with IGF2BP2(3-4), 904 ± 85.6 fluorescence intensity; in the test with STAU1(2), 23.7 ± 6.78 fluorescence intensity. In addition, the binding signal with SETD1A was 64.7 ± 9.41 fluorescence intensity; with IGF2BP1(3-4), 436 ± 8.23 fluorescence intensity; with VIGILIN(6-10) it was 43.4 ± 1.94 fluorescence intensity; with RBM18, 248.1 ± 1.58 fluorescence intensity; with VIGILIN(1-5), 156 ± 8.85 fluorescence intensity; in the test with RBMX it was 686 ± 37.1 fluorescence intensity. Also, the binding signal in the test with NFAT90(2)/ILF3 was 23 ± 0.905 fluorescence intensity; with IGF2BP3(1-2), 43.1 ± 3.58 fluorescence intensity; with STAU2(1-2), 39.2 ± 1.2 fluorescence intensity; in the test with RBM24 it was 1450 ± 56.8 fluorescence intensity; in the test with TNRC4(3), 85.6 ± 1 fluorescence intensity; with YTHDF2 it was 30.8 ± 0.523 fluorescence intensity. The same sequence yielded a binding signal in the test with RBM44 of 21.2 ± 0.735 fluorescence intensity.
Regarding UGAGGUAGUAGGUUGUAUGGUU, the binding signal with NOVA2(3) was found to be 144 ± 61.5 fluorescence intensity; with RNPC3(2), 130 ± 69.7 fluorescence intensity; in the test with RBMXL1, 805 ± 10.1 fluorescence intensity; with RBM38, 1540 ± 34.6 fluorescence intensity; with IGF2BP2(3-4), 1720 ± 120 fluorescence intensity; in the test with STAU1(2), 78.8 ± 6.29 fluorescence intensity. The binding signal in the test with SETD1A turned out to be 99.9 ± 23.9 fluorescence intensity; with IGF2BP1(3-4), 1615 ± 5.45 fluorescence intensity; with VIGILIN(6-10), 270 ± 12.9 fluorescence intensity; in the test with RBM18, 291 ± 10.4 fluorescence intensity; with VIGILIN(1-5), 454 ± 17.2 fluorescence intensity; in the test with RBMX it was 571 ± 25 fluorescence intensity. In addition, the binding signal is 47.2 ± 5.46 fluorescence intensity with DUS2L; 27.3 ± 2.02 fluorescence intensity in the test with NFAT90(2)/ILF3; 34.3 ± 8.59 fluorescence intensity in the test with IGF2BP3(1-2); 74.1 ± 4.8 fluorescence intensity with STAU2(1-2); 1340 ± 23.1 fluorescence intensity with RBM24; 333 ± 23.4 fluorescence intensity in the test with TNRC4(3). In addition, the binding signal worked out at 72.2 ± 12.5 fluorescence intensity with YTHDF2 and 24.5 ± 2.6 fluorescence intensity with RBM44.
Consider UGAGGUAGUAGGUUGUGUGGUU, for which the binding signal with NOVA2(3) amounted to 271 ± 8.31 fluorescence intensity; in the test with RNPC3(2) it was 301 ± 43.8 fluorescence intensity; in the test with RBMXL1 it was 981 ± 17.4 fluorescence intensity; with RBM38 it was 1950 ± 73.9 fluorescence intensity; with IGF2BP2(3-4) it was 1420 ± 38.2 fluorescence intensity; in the test with STAU1(2) it was 123 ± 31.3 fluorescence intensity. Besides, the binding signal with SETD1A worked out at 213 ± 11.9 fluorescence intensity; with IGF2BP1(3-4) it was 1118 ± 5.57 fluorescence intensity; with VIGILIN(6-10), 498 ± 6.91 fluorescence intensity; with RBM18, 312 ± 45.3 fluorescence intensity; with VIGILIN(1-5), 622 ± 17.6 fluorescence intensity; with RBMX it was 721 ± 26 fluorescence intensity. For the same sequence, the binding signal was 76.1 ± 2.55 fluorescence intensity with DUS2L; 45.6 ± 4.09 fluorescence intensity in the test with NFAT90(2)/ILF3; 61.2 ± 7.31 fluorescence intensity in the test with IGF2BP3(1-2); 148.7 ± 0.905 fluorescence intensity with STAU2(1-2); 1780 ± 28.1 fluorescence intensity with RBM24; 324 ± 34.8 fluorescence intensity with TNRC4(3). Besides, the binding signal in the test with YTHDF2 was determined as 90.3 ± 14.1 fluorescence intensity.
Turning to AGAGGUAGUAGGUUGCAUAGUU, the binding signal turned out to be 1853 ± 17.2 fluorescence intensity in the test with NOVA2(3); 168 ± 44.9 fluorescence intensity with RNPC3(2); 1390 ± 47.7 fluorescence intensity in the test with RBMXL1; 2315 ± 13.9 fluorescence intensity in the test with RBM38; 1780 ± 95.8 fluorescence intensity in the test with IGF2BP2(3-4); 52.2 ± 5.35 fluorescence intensity in the test with STAU1(2). Moreover, the binding signal is 95.585 ± 0.0212 fluorescence intensity with SETD1A; 955 ± 10.5 fluorescence intensity with IGF2BP1(3-4); 91.1 ± 6.12 fluorescence intensity with VIGILIN(6-10); 316 ± 12.6 fluorescence intensity in the test with RBM18; 173 ± 11.1 fluorescence intensity with VIGILIN(1-5); 963 ± 66.7 fluorescence intensity in the test with RBMX. Moreover, the binding signal with DUS2L was 25.82 ± 0.0919 fluorescence intensity; with NFAT90(2)/ILF3, 21.9 ± 1.63 fluorescence intensity; in the test with IGF2BP3(1-2), 44.2 ± 2.91 fluorescence intensity; in the test with STAU2(1-2), 53.6 ± 0.792 fluorescence intensity; with RBM24, 1891 ± 18.8 fluorescence intensity; with TNRC4(3) it was 191 ± 21.4 fluorescence intensity. Moreover, the binding signal in the test with YTHDF2 was determined as 38.4 ± 3.27 fluorescence intensity.
With UAGCUUAUCAGACUGAUGUUGA, the binding signal with NOVA2(3) was found to be 63.2 ± 4.35 fluorescence intensity; in the test with RNPC3(2), 72.3 ± 78 fluorescence intensity; in the test with RBMXL1, 96.9 ± 4.67 fluorescence intensity; with RBM38 it was 1790 ± 23.9 fluorescence intensity; with IGF2BP2(3-4), 59.8 ± 2.54 fluorescence intensity; with SETD1A, 23.2 ± 2.69 fluorescence intensity. The binding signal with IGF2BP1(3-4) turned out to be 22 ± 1.81 fluorescence intensity; with RBM18, 72.6 ± 4.62 fluorescence intensity; with VIGILIN(1-5), 20.4 ± 2.57 fluorescence intensity; in the test with RBMX, 71.4 ± 18 fluorescence intensity; with STAU2(1-2) it was 20.4 ± 2.26 fluorescence intensity; with RBM24 it was 1720 ± 109 fluorescence intensity. Further, the binding signal with TNRC4(3) was found to be 25 ± 0.665 fluorescence intensity.
As for UGAGGUAGUAGGUUGUAUAGUU, the binding signal turned out to be 49.4 ± 3.28 fluorescence intensity with NOVA2(3); 32.3 ± 6.65 fluorescence intensity with RNPC3(2); 300 ± 36.4 fluorescence intensity in the test with RBMXL1; 631 ± 19.8 fluorescence intensity with RBM38; 412 ± 46 fluorescence intensity with IGF2BP2(3-4); 36 ± 1.17 fluorescence intensity with SETD1A. The binding signal amounted to 262 ± 8.37 fluorescence intensity with IGF2BP1(3-4); 26.1 ± 2.47 fluorescence intensity in the test with VIGILIN(6-10); 110 ± 9.81 fluorescence intensity in the test with RBM18; 86.5 ± 26.5 fluorescence intensity with VIGILIN(1-5); 216 ± 27.7 fluorescence intensity with RBMX; 21.2 ± 1.65 fluorescence intensity with IGF2BP3(1-2). Moreover, the binding signal in the test with RBM24 is 596 ± 24 fluorescence intensity; in the test with TNRC4(3) it was 69.3 ± 14.8 fluorescence intensity; with RBM44 it was 20.7 ± 0.276 fluorescence intensity.
